The values below come from PubChem BioAssay (NCATS).

Records with an inconclusive call do not appear. Activity calls are given as the source filed them. Unless noted, calls come from the whole dose curve; as a rule, active = well fitted curve in the direction sought with a large enough effect; inconclusive = small, poorly fitted or top-dose-only effect, or another doubt; inactive = no such curve, though single readings can be large; an effect the other way counts as inactive or inconclusive.

Assay [1] can be described thus: qHTS to identify inhibitors of the type 1 interferon - major histocompatibility complex class I in skeletal muscle: primary screen against the NCATS Mechanism Interrogation Plate v5.0 (MIPE) Libary (AID 1347411). Note: potency is the fitted concentration of half-maximal effect; nearly all actives have a fitted effect of over 65% in size. In short, it runs like this:
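Luminescence from HiBiT-tagged endogenous HLA-B*08:01 served as the MHC class I read-out. CRISPR-engineered C25cl48 human myoblasts received 4.0 ng/ml IFN-beta plus compound for 24 hrs, with an 11-point, 1:3 series topping at 46 uM final.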

A short description of assay [2]: Primary qHTS for inhibitors of nuclear receptor binding SET domain protein 2 (NSD2) in an isogenic RCH-ACV NSD2 p.E1099K mutant (9B) (AID 1645876). Note: potency is the fitted concentration of half-maximal effect; nearly all actives have a fitted effect of over 70% in size. A general note: qHTS replaces the single test concentration by a dilution series.
Assay [3] in a line: Primary qHTS for inhibitors of nuclear receptor binding SET domain protein 2 (NSD2) in an RCH-ACV wild type WT cells (2C) (AID 1645877). Note: potency is the fitted concentration of half-maximal effect; nearly all actives have a fitted effect of over 70% in size.
Assay [4] has as its target Glutathione peroxidase 1 (Homo sapiens) (UniProt P07203). Put plainly: Primary qHTS Assay for Inhibitors of Recombinant Selenoprotein Glutathione Peroxidase 1 (GPX1) (AID 1845191). Note: nearly all actives have a fitted effect of over 65% in size. The method, boiled down:
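Recombinant GPX1 (10 nM final) was preincubated with compound for 30 min at room temperature, then reacted with 1 mM GSH, 0.5 mM CHP, 0.5 mM NADPH and 100 nM glutathione reductase; NADPH fluorescence (340/450 nm) was read at 0 and 15 min.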

Assay [5] concerns the target Phospholipid hydroperoxide glutathione peroxidase GPX4 (Homo sapiens) (UniProt P36969). The experiment in a line: Primary qHTS Assay for Inhibitors of Recombinant Selenoprotein Glutathione Peroxidase 4 (GPX4) (AID 1845192). For activity change, negative = inhibition: % is set by controls: 0 for no effect and ±100 for the full control effect. Note: nearly all actives have a fitted effect of over 65% in size. The following applies: outcome: dose series up to 50 µM unless noted. The method, boiled down: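 GR-coupled readout: 100 nM GR, 1 mM GSH, 0.5 mM NADPH; NADPH fluorescence (ex 340/em 450 nm) read at t=0 and after 15 min RT. GPX4 200 nM, preincubated 30 min with compound; substrate 0.5 mM CHP.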

A short description of assay [6]: qHTS drug screen for cell cycle checkpoint inhibitors in PARPi-resistant BRCA-mutant ovarian cancer cell lines. (AID 1963452; calls by dose curve; note: potency is the fitted concentration of half-maximal effect). The following applies: PEO1/OlaR viability, CellTiter-Glo luminescence, 96 h; for Z-AUC: stronger effect = lower value. The method, boiled down: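 PEO1, PEO4 and PEO1/OlaR ovarian cancer cells, 600 per well, exposed 96 h at 37C to a dilution series. Viability read by CellTiter-Glo luminescence, normalized to DMSO and empty wells; activity summarized as Z-AUC.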

Assay [7] is described as follows: qHTS assay to identify inhibitors of the type 1 interferon - major histocompatibility complex class I in skeletal muscle: Counter screen cell viability and HiBit confirmation (AID 1347412). For activity change, negative = inhibition: % is set by controls: 0 for no effect and ±100 for the full control effect. For all read-outs here: nearly all actives have a fitted effect of over 60% in size. Note: potency is the fitted concentration of half-maximal effect. The following applies: iHSKM muscle cells + IFN-b, HiBiT or CellTiter-Glo, 24 h; for activity change, negative = inhibition: at 45.9 µM (top of the series). In short, it runs like this:
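CRISPR HLA-B*08:01-HiBit immortalized human myoblasts (C25cl48) stimulated with 4 ng/ml IFN-beta and compounds (12-point 1:3, top 46 uM final) for 24 h at 37 C. Duplicate plates read by HiBit lytic luminescence or CellTiter Glo ATP.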

The mark [8] stands for this setting: measured here: PEO1 parental Z-AUC.

Chain of Glutathione peroxidase 1 (Homo sapiens) (P07203 whole entry, looked up): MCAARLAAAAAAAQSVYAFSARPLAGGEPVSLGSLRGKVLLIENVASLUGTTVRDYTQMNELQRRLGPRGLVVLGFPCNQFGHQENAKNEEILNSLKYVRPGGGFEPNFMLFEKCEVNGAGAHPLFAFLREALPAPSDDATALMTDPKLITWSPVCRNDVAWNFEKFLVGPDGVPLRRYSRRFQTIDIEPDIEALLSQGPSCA
Chain of Phospholipid hydroperoxide glutathione peroxidase GPX4 (Homo sapiens) (P36969 whole entry, looked up): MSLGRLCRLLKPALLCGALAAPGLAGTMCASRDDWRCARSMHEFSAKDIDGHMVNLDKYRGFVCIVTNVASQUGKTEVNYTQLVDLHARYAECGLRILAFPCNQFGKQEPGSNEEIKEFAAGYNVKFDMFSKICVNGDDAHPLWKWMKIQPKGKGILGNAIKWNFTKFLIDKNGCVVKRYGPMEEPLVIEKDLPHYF

Regarding `CCc1cnn2c(NCc3ccc[n+]([O-])c3)cc(N3CCCC[C@H]3CCO)nc12`, the Potency in assay [1] is 5.2 nM (active); in assay [2], 37.2 nM (active); in assay [3] it was 37.2 nM (active); in assay [6], 245 nM (active). Also, the Potency result in assay [4] and in assay [5] was “inactive” each time. Further, the Z-AUC in assay [6] (setting [8]) is -2.15; in assay [6] (measured here: PEO4 Z-AUC), -1.73. Besides, the activity change, negative = inhibition in assay [7] (Viability) was 5.42% (inactive).

Consider `COC(=O)c1ccc([C@H]2c3[nH]c4ccccc4c3C[C@H](C(=O)OC)N2C(=O)CCl)cc1`, for which the Potency in assay [1] is 829 nM (active); in assay [2], 148 nM (active); in assay [3] it was 148 nM (active); in assay [7] (HiBiT), 496 nM (active); in assay [7] (Viability), 787 nM (active). Moreover, the Potency result in assay [4] and in assay [5] was “inactive” in each case. Moreover, the Z-AUC in assay [6] is -1.5 (inactive); in assay [6] (setting [8]), 0.403; in assay [6] (measured here: PEO4 Z-AUC), -0.118.

With `OC1CCC(Oc2cccc3cnc(Nc4ccc5nc[nH]c5c4)nc23)CC1` (stereo unspecified), the Potency was 523 nM (active) in assay [1], 590 nM (active) in assay [2], 468 nM (active) in assay [3] and 557 nM (active) in assay [7] (HiBiT). In addition, in assay [4], the Potency entry is “inactive”. Moreover, the Z-AUC in assay [6] is -1.25 (inactive); in assay [6] (setting [8]), -1.54; in assay [6] (measured here: PEO4 Z-AUC), -0.421. Besides, in assay [7] (Viability), the activity change, negative = inhibition was 9.5% (inactive).

On to `COc1ccc(N2C(=O)N(c3c(C)cccc3Cl)Cc3cnc(Nc4ccc(C5CCN(C)CC5)cc4OC)nc32)nc1`, for which the Potency is 14700 nM (active) in assay [1], 3320 nM (active) in assay [2], 3720 nM (active) in assay [3] and 14000 nM (active) in assay [7] (HiBiT). For the same compound, the Potency entry in assay [4] and in assay [5] was “inactive” each time. In addition, the Z-AUC in assay [6] is -1.61 (inactive); in assay [6] (setting [8]) it was -1.1; in assay [6] (measured here: PEO4 Z-AUC), -0.332.

Consider `C[C@H](NC(=O)/C(C#N)=C/c1cccc(Br)n1)c1ccccc1`, for which the Potency was 10400 nM (active) in assay [1], 14800 nM (active) in assay [2], 14800 nM (active) in assay [3] and 7010 nM (active) in assay [7] (HiBiT). Further, the Potency result in assay [4] was “inactive”. In addition, the values for the Z-AUC in assay [6], in assay [6] (setting [8]) and in assay [6] (measured here: PEO4 Z-AUC) were 0.178 (inactive), -0.139 and -0.487, respectively. Further, in assay [7] (Viability), the activity change, negative = inhibition was 17% (inactive).

As for `C=CC(=O)N1CC/C(=C\c2ccc(F)c([N+](=O)[O-])c2)C(=O)/C(=C/c2ccc(F)c([N+](=O)[O-])c2)C1`, the Potency was 658 nM (active) in assay [1]; 83.3 nM (active) in assay [2]; 59 nM (active) in assay [3]; 219 nM (active) in assay [6]; 222 nM (active) in assay [7] (HiBiT). The Potency result in assay [4] was “inactive”. Further, the Z-AUC was -2.29 in assay [6] (setting [8]) and -2.19 in assay [6] (measured here: PEO4 Z-AUC).

With `CN(Cc1ccc(/C=C/C(=O)NO)cc1)CC12CC3CC(CC(C3)C1)C2`, the Potency in assay [1] was 330 nM (active); in assay [2], 263 nM (active); in assay [3], 209 nM (active); in assay [7] (HiBiT) it was 351 nM (active). Also, the Potency entry in assay [5] is “inactive”. The Z-AUC in assay [6] was -0.476 (inactive); in assay [6] (setting [8]), -0.953; in assay [6] (measured here: PEO4 Z-AUC) it was -1.12. Moreover, the activity change, negative = inhibition in assay [7] (Viability) is -18.3% (inactive).

With `Cc1cc(-n2c(=O)ccc3cnc4[nH]ccc4c32)ccc1F`, the values for the Potency in assay [1], in assay [2] and in assay [7] (HiBiT) were 4150 nM (active), 18600 nM (active) and 3520 nM (active), respectively. Further, the Potency result in assay [4] and in assay [5] was “inactive” in each case. Moreover, the Z-AUC in assay [6] was -0.465 (inactive); in assay [6] (setting [8]) it was 0.0709; in assay [6] (measured here: PEO4 Z-AUC) it was 0.281. The activity change, negative = inhibition in assay [7] (Viability) is 5.99% (inactive).

On to `C=C1C(=O)O[C@@H]2[C@H]3C(C)=CC[C@@]34O[C@@]4(C)CC[C@@H]12`, for which the Potency was 16500 nM (active) in assay [1], 5250 nM (active) in assay [2], 4680 nM (active) in assay [3] and 12500 nM (active) in assay [7] (HiBiT). Also, the Potency result in assay [4] is “inactive”. In addition, the results for the Z-AUC in assay [6], in assay [6] (setting [8]) and in assay [6] (measured here: PEO4 Z-AUC) were 0.243 (inactive), 0.182 and 0.342, respectively. Further, the activity change, negative = inhibition in assay [7] (Viability) is 49.2% (inactive).
